Experimental data published in PubChem BioAssay (EPA / NIEHS).
Results filed as inconclusive are left out. Activity calls are given as the source filed them. How the source made its calls: active means hit-call score of the fitted dose curve at least 0.9, where 1 is the maximum; inconclusive means response in the unintended direction; inactive means score below 0.9.

Key:
[1] = LTEA_HepaRG_LDH_cytotoxicity: Cytotoxicity Assessment in the Life Technologies and Expression Analysis (LTEA) Assay (AID 2283563);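 on AC50: LDH activity released into spent culture medium as a marker of cell death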
Procedure, shortened: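 Differentiated human HepaRG cells, plated 48 h beforehand, were switched to serum-free induction medium and exposed for 48 h to eight half-log concentrations (top 100 uM) in 0.5% DMSO. LDH was measured in spent medium; activity was fitted relative to DMSO vehicle.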

[2] = TOX21_p53_BLA_p2_viability: Viability Assessment in the Tox21 HCT-116 p53 Agonism Beta-lactamase Assay, Phase 2 (AID 2283591);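 further: compound exposure lasted 16 h at 37 °C; actives lower the ATP signal meaning cytotoxicity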
Procedure, shortened: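 Cytotoxicity readout: CellTiter-Glo ATP luminescence, 30 min at room temperature, after the beta-lactamase read. Cells were HCT116 exposed 16 h at 37C to compounds pin-transferred at 217-fold dilution from DMSO stocks.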

[3] = target: Cellular tumor antigen p53 (Homo sapiens) (UniProt P04637); test: TOX21_p53_BLA_p2_ratio: Tox21 HCT-116 p53 Agonism Beta-lactamase Assay, Ratio, Phase 2 (AID 2283592)
Procedure, shortened: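 Ratio endpoint: beta-lactamase cleavage of CCF4-AM, blue (460 nm) over green (530 nm). HCT116 reporter line; 16 h treatment, 37C; substrate 2 h RT.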

[4] = TOX21_p53_BLA_p3_viability: Viability Assessment in the Tox21 HCT-116 p53 Agonism Beta-lactamase Assay, Phase 3 (AID 2283593);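 further: cells exposed to compound for 16 h before reading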
Procedure, shortened: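 Cellular ATP was quantified by CellTiter-Glo luminescence, read after 30 min at room temperature. Beforehand, HCT116 cells (4000/well) received compound 5 h post-seeding, 217-fold diluted from DMSO, then incubated 16 h at 37C.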

[5] = target: Cellular tumor antigen p53 (Homo sapiens) (UniProt P04637); test: TOX21_p53_BLA_p3_ratio: Tox21 HCT-116 p53 Agonism Beta-lactamase Assay, Ratio, Phase 3 (AID 2283596)
Procedure, shortened: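 Cells were seeded at 4000/well, rested 5 h at 37C, then dosed with DMSO compound solutions (217-fold dilution) for 16 h. CCF4-AM substrate was loaded for 2 h at room temperature, and the 460/530 nm emission ratio was fitted for gain of signal versus DMSO.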

[6] = TOX21_p53_BLA_p4_viability: Viability Assessment in the Tox21 HCT-116 p53 Agonism Beta-lactamase Assay, Phase 4 (AID 2283597);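 further: hits lower the luminescence signal meaning cytotoxicity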
Procedure, shortened: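 Cytotoxicity was inferred from loss of CellTiter-Glo luminescence. HCT116 cells had been dosed with compounds after 5 h plating, incubated 16 h at 37C and 5% CO2, and exposed to the CCF4-AM substrate for 2 h.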

[7] = target: Cellular tumor antigen p53 (Homo sapiens) (UniProt P04637); test: TOX21_p53_BLA_p5_ratio: Tox21 HCT-116 p53 Agonism Beta-lactamase Assay, Ratio, Phase 5 (AID 2283599)
Procedure, shortened: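 Beta-lactamase reporter ratio (blue 460 nm over green 530 nm, 405 nm excitation) after 2 h CCF4-AM loading, in HCT-116 cells exposed 16 h at 37 C to compounds pinned at 217-fold dilution. Increases relative to DMSO baseline scored.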

[8] = TOX21_p53_BLA_p5_viability: Viability Assessment in the Tox21 HCT-116 p53 Agonism Beta-lactamase Assay, Phase 5 (AID 2283600)
Procedure, shortened: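 Luciferase-coupled ATP quantitation of cells treated for 16 h (37C, 5% CO2) with test chemicals delivered in DMSO via a 217-fold dilution; 4000 cells/well; reagent incubated 30 min at room temperature before luminescence reading.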

[9] = target: Cellular tumor antigen p53 (Homo sapiens) (UniProt P04637); test: TOX21_p53_BLA_p4_ratio: Tox21 HCT-116 p53 Agonism Beta-lactamase Assay, Ratio, Phase 4 (AID 2283601)
Procedure, shortened: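 Signal is the blue/green (460nm/530nm) ratio of cleaved versus uncleaved CCF4-AM substrate, read after 2 h substrate loading. Cells were HCT116 carrying the p53-responsive beta-lactamase reporter, dosed 16 h at 37C, 5% CO2; CellTiter-Glo measured in parallel.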

[10] = Tanguay_ZF_120hpf_MORT_legacy: (Legacy) Oregon State University Tanguay Lab 120 Hour Post-fertilization zebrafish Assay for Mortality (AID 2283633)
Procedure, shortened: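 Dechorionated Tropical 5D wild-type zebrafish embryos, one per well from 6 hpf, were statically exposed at 28C in the dark until 120 hpf (0.64% DMSO final). Mortality was scored as present/absent by brightfield microscopy, fitted positively versus DMSO.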

[11] = Tanguay_ZF_120hpf_YSE_legacy: (Legacy) Oregon State University Tanguay Lab 120 Hour Post-fertilization zebrafish Assay for Yolk Sac Edema (AID 2283634);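 on AC50: actives raise the incidence of yolk sac edema above the DMSO baseline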
Procedure, shortened: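 Tropical 5D wild-type embryos, dechorionated with pronase at 4 hpf, were exposed singly from 6 hpf to 120 hpf under static, sealed, dark conditions at 28C with 0.64% DMSO final. Yolk sac edema was scored present/absent by brightfield microscopy.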

[12] = Tanguay_ZF_120hpf_AXIS_legacy: (Legacy) Oregon State University Tanguay Lab 120 Hour Post-fertilization zebrafish Assay for Body Axis Malformation (AID 2283635);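 on AC50: potency for an increased fraction of larvae scored with body axis malformation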
Procedure, shortened: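 Tropical 5D wild-type zebrafish embryos, dechorionated with pronase at 4 hpf, were placed singly in wells at 6 hpf and exposed statically to test chemical (0.64% DMSO final) at 28C until 120 hpf, then scored by brightfield for body axis defects.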

[13] = Tanguay_ZF_120hpf_EYE_legacy: (Legacy) Oregon State University Tanguay Lab 120 Hour Post-fertilization zebrafish Assay for Eye Malformation (AID 2283636);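 further: binary presence or absence of eye malformation scored by brightfield in 120 hpf larvae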
Procedure, shortened: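 Binary brightfield scoring of eye defects at 120 hpf after static exposure from 6 hpf of single pronase-dechorionated wild-type embryos (28C, 0.64% DMSO). Non-mortality endpoints omitted where embryos died; fit vs DMSO.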

[14] = Tanguay_ZF_120hpf_SNOU_legacy: (Legacy) Oregon State University Tanguay Lab 120 Hour Post-fertilization zebrafish Assay for Snout Malformation (AID 2283637)
Procedure, shortened: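 Binary snout-malformation call at 120 hpf in wild-type 5D embryos, chorion removed by pronase, under static exposure from 6 hpf at 28C (0.64% DMSO). Embryos dying by 24 or 120 hpf excluded.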

[15] = Tanguay_ZF_120hpf_JAW_legacy: (Legacy) Oregon State University Tanguay Lab 120 Hour Post-fertilization zebrafish Assay for Jaw Malformation (AID 2283638);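 on AC50: active means more embryos with jaw malformation than DMSO controls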
Procedure, shortened: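 Tropical 5D wild-type embryos, dechorionated with pronase at 4 hpf, were placed singly per well at 6 hpf and statically exposed at 28C until 120 hpf (0.64% DMSO final). Jaw malformation scored as present/absent by brightfield microscopy at 120 hpf, analyzed relative to DMSO.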

[16] = Tanguay_ZF_120hpf_OTIC_legacy: (Legacy) Oregon State University Tanguay Lab 120 Hour Post-fertilization zebrafish Assay for Otic Vesicle Malformation (AID 2283639)
Procedure, shortened: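 Brightfield scoring at 120 hpf, binary present/absent; DMSO negative control, 5uM trimethyltin chloride positive control. Static exposure at 28C, final DMSO 0.64% (vol/vol). Dead embryos not scored for malformation.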

[17] = Tanguay_ZF_120hpf_PE_legacy: (Legacy) Oregon State University Tanguay Lab 120 Hour Post-fertilization zebrafish Assay for Pericardial Edema (AID 2283640);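 on AC50: potency for increased incidence of pericardial edema versus DMSO baseline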
Procedure, shortened: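 Tropical 5D wild-type zebrafish embryos were exposed statically to 120 hpf at 28C, sealed and foil-covered, in 0.64% DMSO final. Pericardial edema was scored present/absent by brightfield microscopy; dead embryos were not scored.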

[18] = Tanguay_ZF_120hpf_BRAI_legacy: (Legacy) Oregon State University Tanguay Lab 120 Hour Post-fertilization zebrafish Assay for Brain Malformation (AID 2283641)
Procedure, shortened: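 Tropical 5D wild-type zebrafish embryos were exposed statically in sealed, foil-covered plates at 28C until 120 hpf, with 0.64% (vol/vol) final DMSO. Brain malformation was scored present/absent by brightfield microscopy, relative to DMSO baseline.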

[19] = Tanguay_ZF_120hpf_SOMI_legacy: (Legacy) Oregon State University Tanguay Lab 120 Hour Post-fertilization zebrafish Assay for Somite Malformation (AID 2283647)
Procedure, shortened: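 Tropical 5D wild-type zebrafish embryos, dechorionated with pronase at 4 hpf, were placed singly at 6 hpf and statically exposed until 120 hpf at 28C in 0.64% DMSO. Somite malformation was scored present/absent by brightfield microscopy versus DMSO.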

[20] = ATG_XTT_Cytotoxicity: Cytotoxicity Assessment in the Attagene TRANS-FACTORIAL HepG2 Assay (AID 2283584)
Procedure, shortened: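 HepG2 human liver cells, transiently transfected with multiple GAL4-UAS reporter units, were dosed and read at 24 h by XTT as cell number. Loss of signal was fitted relative to DMSO negative control baseline.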

Measured: AC50

Chain of Cellular tumor antigen p53 (Homo sapiens) (P04637 whole entry, looked up): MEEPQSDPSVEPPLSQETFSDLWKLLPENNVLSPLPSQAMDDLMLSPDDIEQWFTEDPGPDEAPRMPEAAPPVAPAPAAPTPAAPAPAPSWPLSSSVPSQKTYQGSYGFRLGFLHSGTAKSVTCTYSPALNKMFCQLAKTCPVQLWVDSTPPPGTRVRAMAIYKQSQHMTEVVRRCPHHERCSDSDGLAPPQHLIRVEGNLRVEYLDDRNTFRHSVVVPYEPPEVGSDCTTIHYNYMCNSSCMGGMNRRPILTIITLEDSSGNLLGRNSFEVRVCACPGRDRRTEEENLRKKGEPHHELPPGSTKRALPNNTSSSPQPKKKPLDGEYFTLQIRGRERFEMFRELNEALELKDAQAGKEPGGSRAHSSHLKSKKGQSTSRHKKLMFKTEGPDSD

CCCCC(C#N)(Cn1cncn1)c1ccc(Cl)cc1 (centres undefined)
active: [11] 37.7 µM | [12] 56 µM | [13] 49.4 µM | [14] 48.6 µM | [15] 48 µM | [17] 46.8 µM
not listed: [20]
inactive: all other assays above

COP(=S)(OC)Oc1ccc([N+](=O)[O-])c(C)c1
inactive: all assays above

CC1(C)CCC(=Cc2ccc(Cl)cc2)C1(O)Cn1cncn1 (centres undefined)
not listed: [14] | [19] | [20]
inactive: all other assays above

COC(=O)N(C(=O)N1CO[C@@]2(C(=O)OC)Cc3cc(Cl)ccc3C2=N1)c1ccc(OC(F)(F)F)cc1
active: [1] 60.5 µM | [3] 46.3 µM | [9] 37.6 µM
not listed: [12] | [20]
inactive: all other assays above

CCOC(=O)C(C)OC(=O)c1cc(Oc2ccc(C(F)(F)F)cc2Cl)ccc1[N+](=O)[O-] (centres undefined)
not listed: [14] | [15] | [20]
inactive: all other assays above

CCN(CC)C(=O)C(C)Oc1cccc2ccccc12 (centres undefined)
active: [11] 55 µM
not listed: [4] | [8]
inactive: all other assays above
